Assay results as given in PubChem BioAssay (NCATS).
Records with an inconclusive call do not appear. Entries that show only a call come without a potency. Calls of active or inactive are those of the source. The call rests on the fitted dose curve; in most records, active means well fitted inhibition curve with a large enough effect; inconclusive means small, poorly fitted or top-dose-only effect; inactive means no such curve, though single readings can be large or run the other way.
Potency means the concentration at half of the fitted maximal effect.

Assay: Primary qHTS for inhibitors of nuclear receptor binding SET domain protein 2 (NSD2) in an RCH-ACV wild type WT cells (2C) (AID 1645877); further: nearly all actives have a fitted effect of over 70% in size
Conditions: RCH-ACV (leukaemia line) NSD2 WT (2C) viability, CellTiter-Glo, 72 h; series mostly up to 44.9 µM
In the case of `C/C(=C\CC/C(C)=C/CC[C@]1(C)CCc2cc(O)cc(C)c2O1)CC/C=C(\C)C(=O)O`, the Potency is reported as “inactive”. In the case of `N#CN1CCC[C@@H](n2nc(-c3ccc(Oc4ccc(F)cc4F)cc3)c(C(N)=O)c2N)C1`, the Potency is reported as 16.6 µM (active). With `CCCCOc1nc(N)c2c(n1)N(Cc1cccc(CN3CCCC3)c1)CC(=O)N2` the Potency was “inactive”. In the case of `Nc1ncnc2c1C(=O)N(c1ccc(C3CCC(CC(=O)O)CC3)cc1)CCO2` (configuration not stated), the Potency is reported as “inactive”. For `Cc1ncc(Cl)cc1NCc1ccc(C(=O)NC(CC2CCCC2)C(=O)NC2CC2)s1` (configuration not stated), the Potency was 14.8 µM (active). In the case of `CC(=O)O[C@H]1C[C@@]2(C)[C@@H](CC[C@H]3[C@@]4(C)C=CC(=O)[C@@H](C)[C@@H]4[C@H](OC(C)=O)C(=O)[C@@]32C)/C1=C(\CCC=C(C)C)C(=O)O`, the Potency is reported as “inactive”. In the case of `Cn1cc(-c2c[nH]c3ncnc(N4CCOCC4)c23)cn1`, the Potency is reported as 23.1 µM (active). With `C[C@@H]1O[C@@H](O[C@@H]2\C=C/C=C\C=C/C=C\C[C@H](C)OC(=O)/C=C\[C@H]3O[C@@H]3C[C@H](O)C[C@]3(O)C[C@@H](O)[C@@H](C(=O)O)[C@H](C2)O3)[C@H](O)[C@H](N)[C@@H]1O` the Potency was “inactive”. In the case of `Cc1nc(-c2cccnc2)sc1C(=O)Nc1ccccc1-c1cn2c(CN3CCOCC3)csc2n1`, the Potency is reported as “inactive”. For `O=C(COCC(=O)N1CCN(C(c2ccccc2)c2ccccc2)CC1)Nc1ccc(Cl)cc1C(=O)O`, the Potency was “inactive”. In the case of `CCC(CC)CC1(C(=O)Nc2ccccc2SC(=O)C(C)C)CCCCC1`, the Potency is reported as “inactive”. In the case of `CC(C)c1ccc2c(c1)CCC1[C@](C)(C(=O)O)CCC[C@]21C` (some centres not stated), the Potency is reported as “inactive”.
